Data on 35 compounds can be found in PubChem BioAssay AID589 (National Center for Advancing Translational Sciences (NCATS), 2007).

Screen size: about 59,000 compounds; about 6,200 (11%) were called active. Another 9% or so got no clear call; they are omitted. The sample holds actives, similar compounds and a random draw of the others, so the mix is not that of the screen. No stated cut-off is given here; in the data, active means max dye-equivalent concentration above about 10 nM; inconclusive means mostly about 1.1 nM to 9.6 nM; inactive means weaker than that.

The nature of this experiment: qHTS Assay for Spectroscopic Profiling in 4-MU Spectral Region. The note with it: compound autofluorescence, 340/450 nm, 4-MU equivalents; stronger effect = higher value. The method in brief: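 Compounds in 100 mM Tris, pH 8.0, sat 15 min at room temperature before fluorescence was read at 340 nm excitation/450 nm emission; a per-plate six-point 4-MU standard curve converted signals to dye-equivalent concentration at each compound concentration.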
On to `CCN(CC)S(=O)(=O)c1cccc(C(=O)NCC(=O)OCC(=O)NCc2ccccc2)c1`, for which the max dye-equivalent concentration entry was “inactive”. As for `CCCCC(=O)N1CC2(C)CN(C(=O)CCCC)CC(C)(C1)C2=O`, the entry is “inactive”. To `C/C(O)=C\c1nc(=O)c2c(C)cc(C)nc2n1-c1ccccc1` belongs 43 nM (active); to `CCOC(=O)c1ccc(NC(=O)CSc2ncccn2)cc1`, “inactive”.

On to `Cn1nnc2cc(C(=O)NCCC3=CCCCC3)ccc21`, for which the max dye-equivalent concentration entry was “inactive”. Consider `CCCn1c(=NC(C)=O)c(C(=O)OCC)cc2c(=O)n3ccccc3nc21`, for which the max dye-equivalent concentration was 3500 nM (active). To `CN(C)c1ccnc2sc3c(=O)n(Cc4ccccc4)cnc3c12` belongs 28 nM (active); to `O=C1CC(c2ccccc2)C(=O)N1c1cccc(O)c1` (stereo not given), “inactive”. To `Cc1cccc(-n2ncc3c(N4CCc5ccccc54)ncnc32)c1` belongs 18 nM (active); to `CC(C)C1Cc2c(sc3c2c(=O)n(-c2ccccc2)c2nncn32)CO1` (stereo not given), “inactive”; to `COC(=O)[C@H](CCSC)NC(=O)Nc1ccc(OC)cc1`, “inactive”. As for `COc1ccccc1Cc1nc(-c2ccc(C)cc2)no1`, the figure is 16 nM (active). Consider `Cc1ccc(NC(=O)Cn2nc(C)c3ccccc3c2=O)c(C)c1`, for which the max dye-equivalent concentration result was “inactive”. To `CCCCC(=O)Nc1ccc2c(c1)OCCO2` belongs “inactive”. As for `CCC(Oc1ccccc1)C(=O)NCc1cccnc1` (stereo not given), the entry is “inactive”; as for `C=CCNc1nnc(C)c2ccccc12`, “inactive”; as for `Cc1ccnc(N2CCN(C(=O)CSc3nc4ccccc4nc3N3CCCCC3)CC2)c1`, 29 nM (active). As for `COC(=O)C1=C(C)OC(N)=C(C#N)C1c1cc(OC)ccc1OC` (stereo not given), the entry is “inactive”; as for `O=C(CC1NCCNC1=O)Nc1ccc(Oc2ccccc2)cc1` (stereo not given), “inactive”. Consider `Cc1c(C(=O)NCCN2CCOCC2)sc2nc(-c3ccc(F)cc3)cn12`, for which the max dye-equivalent concentration result is “inactive”.

As for `CCC(CC)C(=O)Nc1cc(C(=O)OC)cc(C(=O)OC)c1`, the max dye-equivalent concentration result was “inactive”. As to `O=C(Cn1cc(C(=O)c2cccs2)c2ccccc21)NCc1cccs1`, the max dye-equivalent concentration is 29 nM (active).

As for `COc1ccc(C2=CC(c3cccc(OC)c3)n3nnnc3N2)cc1` (stereo not given), the max dye-equivalent concentration was 13 nM (active).

As for `COc1ccc(OC)c(NC(=O)CCN2CCC(C)CC2)c1`, the max dye-equivalent concentration entry was “inactive”. For `CCOC(=O)c1cc2cc(C)ccc2[nH]1`, the max dye-equivalent concentration entry is “inactive”. Take `CCOC(=O)c1sc(NC(=O)CSc2nnc(-c3ccco3)o2)c(C(=O)OCC)c1C`: the max dye-equivalent concentration result was “inactive”.

With `O=C(Nc1ccccc1F)C1C2C=CC3(O2)C1C(=O)N(c1cccnc1)C3C(=O)NC1CCCCC1` (stereo not given), the max dye-equivalent concentration entry is “inactive”. As for `CN1CCC2(CC1)CCN(S(=O)(=O)c1ccccc1)CC2`, the entry is “inactive”; as for `CCOC(=O)c1cc(NC(=O)SCC(=O)O)c(C)nc1C`, “inactive”. `COC(=O)c1nc(NC(=O)c2ccc(Cl)cc2)n[nH]1`: the max dye-equivalent concentration result was “inactive”. As for `CCCc1nc2c3cnn(-c4cccc(Cl)c4)c3ncn2n1`, the entry is “inactive”; as for `O=C(Nc1cccc(F)c1)N1CC2(CCN(C(=O)c3cnccn3)CC2)C1`, “inactive”. As for `CN1CCCC(OC(=O)COc2ccc(Br)cc2)C1` (stereo not given), the max dye-equivalent concentration entry was “inactive”.

With `O=C(NCc1ccccn1)Nc1ccc(F)cc1`, the max dye-equivalent concentration result was “inactive”.

For `CC1CCCN(C(=O)Cn2c(=O)oc3ccccc32)C1` (stereo not given), the max dye-equivalent concentration entry was “inactive”.
